SMILES strings stand for the structures. Counter-ions that a name gives are not always drawn.

The assay has as its system Danio rerio larvae (5 dpf). Nature of the assay: habituation (activity change first vs second 5 min of 1-s interval sound, period 17) minus DMSO control (percentage points); higher = larger habituation measure than DMSO larvae. To be noted: 10 µM; exposure time: 3 h pre-incubation + 3 h imaging. How it is done: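 Wild-type 5 dpf zebrafish larvae (n=48 per drug, 96-well plates, 28.5 °C) were exposed to Tocris FDA-approved library compounds at 10 µM (0.1% DMSO) for 3 h before and 3 h during imaging. Images were taken every 6 s during visual (moving coloured lines) and acoustic stimuli, and larvae were tracked with the DeepLabCut-based Z-LaP Tracker. Each behavioural measure is the treated-group mean minus the DMSO vehicle control mean (n=844), in percentage points. This mapping covers compounds with 4-character plate codes.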
As for `CCN(C)C(=O)Oc1cccc([C@H](C)N(C)C)c1` [Rivastigmine tartrate], the habituation was determined as 0.0925.

As to `Cc1cccc([C@H](C)c2c[nH]cn2)c1C` [Dexmedetomidine hydrochloride], the habituation was -10.4.

`C=C1C[C@@H]2[C@H](CC[C@]3(C)C(=O)CC[C@@H]23)[C@@]2(C)C=CC(=O)C=C12` [Exemestane]: the habituation was -2.71.

As for `CC(C)C[C@H]1C(=O)N2CCC[C@H]2[C@]2(O)O[C@](NC(=O)[C@@H]3C=C4c5cccc6[nH]c(Br)c(c56)C[C@H]4N(C)C3)(C(C)C)C(=O)N12` [Bromocriptine mesylate], the habituation was -1.05.

`CC[C@@H](C(N)=O)N1CCCC1=O` [Levetiracetam]: the habituation was -2.

For `CN1C[C@H](C(=O)N[C@]2(C)O[C@@]3(O)[C@@H]4CCCN4C(=O)[C@H](Cc4ccccc4)N3C2=O)C[C@@H]2c3cccc4[nH]cc(c34)C[C@H]21` [Dihydroergotamine mesylate], the habituation was 2.38.

Regarding `CC(O)(CS(=O)(=O)c1ccc(F)cc1)C(=O)Nc1ccc(C#N)c(C(F)(F)F)c1` (stereo unspecified) [Bicalutamide], the habituation is -6.13.

Take `N[C@@H]1C[C@H]1c1ccccc1` [Tranylcypromine hydrochloride]: the habituation was -2.8.

`C=CCN1C[C@H](C(=O)N(CCCN(C)C)C(=O)NCC)C[C@@H]2c3cccc4[nH]cc(c34)C[C@H]21` [Cabergoline]: the habituation is 5.7.

As for `O=c1[nH]c2ccccc2n1C1CCN(CCCC(c2ccc(F)cc2)c2ccc(F)cc2)CC1` [Pimozide], the habituation was -10.2.

For the compound `COc1cc2c(cc1OC)C1CC(=O)C(CC(C)C)CN1CC2` (stereo unspecified) [Tetrabenazine], the habituation worked out at 0.576.

These data come from the supplement of paper PMC9950053.
